Test results taken from PubChem BioAssay (NCI).
The panel holds about 83,000 compounds, 20% with a hit somewhere; the sample as a whole holds those more often.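 The endpoint reported here, percent growth, reads 100 for growth as untreated, 0 for no net growth and -100 for all cells dead.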 Values without a mark were called inactive. Calls of active or inactive are those of the source. The calls were made as follows: active = growth percent below 10; inactive = the rest.

What was measured:
Test in all cases: NCI-60 one-dose screen, 48 h (100 = growth as untreated, 0 = no growth, -100 = all killed)
Settings in all cases: 10 µM unless noted
BT-549 breast = tested on: BT-549 breast
MDA-MB-435 melanoma = tested on: MDA-MB-435 melanoma
SW-620 colon = tested on: SW-620 colon
MCF7 breast = tested on: MCF7 breast
HCT-116 colon = tested on: HCT-116 colon
HCC-2998 colon = tested on: HCC-2998 colon
KM12 colon = tested on: KM12 colon

SMILES	growth (BT-549 breast)	growth (MDA-MB-435 melanoma)	growth (SW-620 colon)	growth (MCF7 breast)	growth (HCT-116 colon)	growth (HCC-2998 colon)	growth (KM12 colon)
C=CCn1c(SCC(=O)Nc2ccc(C(=O)/C=C/c3cc(OC)c(OC)c(OC)c3)cc2)nnc1-c1ccc(Cl)cc1	10.4%	5.58% (active)	11.8%	-3.5% (active)	-62.2% (active)	-8.4% (active)	
CC(=O)c1cc2c(N)c(C(=O)Nc3ccccn3)sc2nc1C	98.6%	5.72% (active)	96.9%	73.2%	93.3%	84.6%	
COc1ccc2c(c1)OC13Oc4cc(OC)ccc4C=C1CCCCC3=C2	92%	105%	90.7%	75.2%	73.4%	97.7%	
Cc1[nH]c(N=Nc2ccccc2)nc1N=Nc1ccccc1	37.7%	37.1%	31.7%	15.3%	11.1%	26.3%	
N#C/C(=C/c1ccc(O)c([N+](=O)[O-])c1)c1nc(-c2ccc([N+](=O)[O-])cc2)cs1	36.3%	40.2%	54.2%	25.8%	33.8%	30.4%	36%
COc1ccc(Sc2[nH]c(C(C)=O)c3ccccc23)cc1	50.1%	-23.4% (active)	58.6%	57.5%	65.3%	70.2%	37%
O=C1Nc2ccccc2C12C=C(c1ccccc1)Nc1c2c(-c2ccccc2)nn1-c1ccccc1 (centres undefined)	70.1%	65.1%	75.6%	39%	48.6%	72.3%	56.1%
Cc1cnc(-c2ccc(-c3ccc(NC(=O)Nc4c(F)cc(F)cc4F)cc3F)c3c2C(=O)NC3)[nH]1	55.8%	14.2%	10.1%	22.1%	14.2%	60.5%	11.7%
O=S(=O)(O)c1ccc(N=NSc2ccc3ccccc3c2)cc1	94%	99.9%	96.5%	98.9%	85.8%	97.2%	98.6%
O=C1C(Cl)=C(NCCCN(CCCNC2=C(Cl)C(=O)c3ccccc3C2=O)C2=C(Cl)C(=O)c3ccccc3C2=O)C(=O)c2ccccc21	85.6%	-86.5% (active)	47.6%	-19.9% (active)	4.83% (active)	92.4%	80.1%
COc1cc2c(cc1OC)C(Sc1ccc(Cl)cc1)c1c(nc(N)c(C#N)c1N)O2 (centres undefined)	1.72% (active)	-43.8% (active)	-63.1% (active)	-52.2% (active)	-70.6% (active)	-48.1% (active)	-27.8% (active)
O=C(C[n+]1cccc2cc(Cl)ccc21)c1ccc2c(c1)CCCC2	22.2%	10.8%	35.6%	4.57% (active)	7.99% (active)	27.7%	14.7%
Cc1cc(Cl)cc(CN(Cc2ccccc2)Cc2c(O)ccc3ccccc23)c1O	99%	112%	105%	85%	111%	91.5%	99.9%
NS(=O)(=O)c1ccc(-n2nc(-c3ccccc3)ccc2=O)cc1	123%	113%	108%	96%	102%	108%	99.6%
CN1C(=O)c2cc(Cl)nc3c(NC(=O)c4cccc(Cl)c4)c(Cl)c(NC(=O)c4cccc(Cl)c4)c1c23	-8.59% (active)	3.49% (active)	-58.3% (active)	18.1%	-56.2% (active)	9.23% (active)	64.3%
Cc1cnc(SCc2ccc(Cl)cc2)[nH]c1=S	108%	104%	111%	95.6%	101%	108%	96.3%
OCCNc1nc(NCCO)nc(Nc2ccc(C3=NN(c4ccc(Cl)cc4)C(c4ccc(Cl)cc4)C3)cc2)n1 (centres undefined)	77.1%	58.1%	71.1%	20.4%	48.6%	56.8%	49.8%

SMILES	growth (BT-549 breast)	growth (MDA-MB-435 melanoma)	growth (SW-620 colon)	growth (MCF7 breast)	growth (HCT-116 colon)	growth (HCC-2998 colon)	growth (KM12 colon)
COc1ccc(-c2cc(C(=O)N3N=C(c4ccc(N)cc4)CC3c3ccc(OC)cc3)c3cc(OC)ccc3n2)cc1 (centres undefined)	66.4%	3.45% (active)	30.1%	14.2%	7.78% (active)	91.6%	22.5%
CCCn1c(N)c(C(N)=O)sc1=S	118%	109%	101%	106%	101%	110%	97.4%
Cc1cc2ccccc2c[n+]1CC(=O)c1ccc(-c2ccccc2)cc1	53.3%	66.3%	48.5%	29.3%	28.4%	61.8%	56.7%
Cc1cnc(SCc2ccc(Cl)cc2Cl)nc1Nc1ccc(Cl)c(Cl)c1	101%	104%	102%	85.4%	77.3%	103%	89.4%
COc1cc(/C=C/CO)cc(OC)c1O[C@@H]1O[C@H](CO)[C@@H](O)[C@H](O)[C@H]1O	104%	102%	94%	93.2%	95.8%	102%	105%
CC(=O)Nc1nc2c(c(N)c1C#N)C(c1cccc(Cl)c1)C1=C(CCCC1=O)N2c1sc2c(c1C#N)CCCC2 (centres undefined)	45.9%	65.5%	80.3%	20.7%	33.3%	45.7%	49.1%
CCCCn1c(=O)c(/C=C/C(=O)/C=C/c2cc3ccccc3n(CCCC)c2=O)cc2ccccc21	-54.5% (active)	-65.2% (active)	-2.85% (active)	-0.486% (active)	-90.3% (active)	-92.6% (active)	-75.8% (active)
CSc1nc(-c2cccs2)c2c(N)[nH]nc2n1	96.4%	117%	119%	94.3%	92.2%	107%	48.8%
C=C(C)[C@@H]1CC[C@]2(C(N)=O)CC[C@]3(C)[C@H](CC[C@@H]4[C@@]5(C)CCCNC(C)(C)[C@@H]5CC[C@]43C)[C@@H]12	85.2%	78.7%	75.5%	45.3%	55.8%	98.2%	79.8%
C=C1C(=O)O[C@H]2[C@H]1CC/C(COC(=O)n1ccnc1)=C\CC[C@@]1(C)O[C@@H]21	94.8%	99.6%	71.2%	76.8%	81.6%	104%	105%
CN1CCN(/C=C2\CC(C(=O)NCc3ccc(Cl)cc3Cl)NC2=O)CC1 (centres undefined)	136%	119%	98%	103%	110%	101%	103%
Nn1c(SCC(=O)Nc2ccc(Cl)cc2)nnc1-c1cc(F)c(Cl)cc1Cl	114%	97.3%	92%	72.3%	83.1%	93.2%	72.8%
CC(C)NS(=O)(=O)c1cccc(-c2ccc3c4c(n(CCCN(C)C)c(=O)c3c2)-c2ccccc2C4=O)c1	95.6%	92.9%	57.4%	38.8%	-66% (active)	96.8%	93.9%
CC(=O)c1cnc(-c2ccccc2)nc1CBr	70.3%	86.4%	39.6%	52.2%	28.4%	99.8%	95.2%
Cc1c(Cl)cccc1NC(=O)c1sc2nc3c(cc2c1N)CCCCC3	48.7%	-0.269% (active)	25.3%	20.8%	32.3%	55.7%	24.7%
CCOCc1cc(C(C)(C)C)ccc1O	104%	102%	93.4%	97.6%	91.2%	104%	106%
COc1ccc(/C=C(/C(=O)N2CCN(Cc3ccccc3)CC2)c2cc(OC)c(OC)c(OC)c2)cc1O	77.2%	1.04% (active)	45.6%	20.9%	32%	95.8%	55.9%
